Experimental data as given in PubChem BioAssay (NCI).
Where “and” joins values, the source holds several entries; their conditions need not be identical. Equal entries are not always repeated. The panel holds about 83,000 compounds, 20% with a hit somewhere; the sample as a whole holds those more often.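 Single-concentration screen, 48 h exposure, 96-well plates. Endpoint: percent growth. Below 10 = active.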 Some structures have more than one record in an assay (separate samples or runs), and their calls can disagree. Calls of active or inactive are those of the source.

What was measured:
Experiment in all cases: NCI-60 one-dose screen, 48 h (100 = growth as untreated, 0 = no growth, -100 = all killed)
Details in all cases: 10 µM
[1] = test system: NCI-H23 lung
[2] = test system: NCI-H226 lung
[3] = test system: NCI-H322M lung
[4] = test system: HOP-62 NSCLC
[5] = test system: NCI-H460 lung
Method: (§1) Growth inhibition of the NCI-H460 human Non-Small Cell Lung tumor cell line is measured as a screen for anti-cancer activity. Cells are grown in 96 well plates and exposed to the test compound for 48 hours. Compounds are tested at a single concentration, which is 10^-5 M for most compounds. The reported endpoint is percent growth (GI% or GIPRCNT), where numbers from 0 - 100% represent growth inhibition, and numbers from -100% - 0 represent cell death. For example, a value of 40 represents 60% growth inhibition. A value of 0 means no net growth occurred over the course of the experiment. A value of -40 indicates 40% of cells at the beginning of the experiment died by the end of the experiment. A value of -100 means all cells are dead at the end of the experiment.
(§2) NCI-60 Human Tumor Cell Lines Screen was performed using the standard one-dose NCI protocol, which is described in more detail at https://dtp.cancer.gov/discovery_development/nci-60/default.htm.
(§3) Compounds with GIPRCNT values below 10 were considered active. Activity score was based on GIPRCNT using the following formula: […]
(§4) Score is 0 for GIPRCNT values of 100 or above, 50 for GIPRCNT values of 0, and 100 for GIPRCNT values of -100.

[6] = test system: HOP-92 NSCLC
[7] = test system: NCI-H522 lung
[8] = test system: A549/ATCC NSCLC
[9] = test system: 786-0 renal
Method: as §1, with “Cells” for “Growth inhibition of the NCI-H460 human Non-Small Cell Lung tumor cell line is measured as a screen for anti-cancer activity. Cells”
as §2, §3, §4

[10] = test system: COLO 205 colon
Method: as §1, with “Cells” for “Growth inhibition of the NCI-H460 human Non-Small Cell Lung tumor cell line is measured as a screen for anti-cancer activity. Cells”
as §2, §3, §4

| SMILES | growth [1] | growth [2] | growth [3] | growth [4] | growth [5] | growth [6] | growth [7] | growth [8] | growth [9] | growth [10] |
| --- | --- | --- | --- | --- | --- | --- | --- | --- | --- | --- |
| COc1ccc(C(=O)C(CN(C)C)CN(C)C)cc1 | 96.1% (inactive) | 113% (inactive) | 98% (inactive) | 97.9% (inactive) | 102% (inactive) | 44% (inactive) | -54.1% (active) | 118% (inactive) | 87.8% (inactive) | -75.3% (active) |
| C=C1C(=O)OC2CC1C(OC(C)=O)C/C(C)=C/CC/C(C)=C\CCC2(C)O (centres undefined) | 11.1% (inactive) | 15.9% (inactive) | 67.3% (inactive) | 106% (inactive) | 21.7% (inactive) | -28.6% (active) | -83.9% (active) | 64.1% (inactive) | 38.9% (inactive) | 0.7% (active) |
| CC1=CC(=C(c2ccc(N)cc2)c2ccc(N)cc2)C=CC1=N | 29.7% (inactive) and 44.7% (inactive) | 17% (inactive) and 51.4% (inactive) | 26.3% (inactive) and 38.5% (inactive) | 31.4% (inactive) and 20.6% (inactive) | 6.34% (active) | 2.19% (active) and 63% (inactive) | -8.93% (active) and 60.9% (inactive) | 14.1% (inactive) and 16.9% (inactive) | 23.5% (inactive) and 42.8% (inactive) | -8.22% (active) and -56.6% (active) |
| O=[N+]([O-])c1cc[n+]([O-])cc1 | 100% (inactive) | 105% (inactive) | 133% (inactive) | 131% (inactive) | 103% (inactive) | 116% (inactive) | 83.1% (inactive) | 101% (inactive) | 106% (inactive) | 117% (inactive) |
| CN(C)CCOC1(Cc2ccc(Cl)cc2Cl)CCC(C(C)(C)C)CC1 (centres undefined) | 33.4% (inactive) and 36.7% (inactive) | 53% (inactive) and 33.9% (inactive) | 70% (inactive) and 76.3% (inactive) | 39.8% (inactive) and 42.1% (inactive) | -65.8% (active) and -61.2% (active) | 47.9% (inactive) and 43% (inactive) | 9.54% (active) and 48.6% (inactive) | 38.9% (inactive) and 21.1% (inactive) | 51.2% (inactive) and 24.3% (inactive) | -89.2% (active) and -87.9% (active) |
| Cc1cc(N(CCOS(C)(=O)=O)CCOS(C)(=O)=O)ccc1C=Nc1ccc(-c2nc(Cc3ccccc3)sc2C)cc1 | 31% (inactive) | 61.6% (inactive) | -18.9% (active) | 36% (inactive) | -38.3% (active) |  | -91.3% (active) | 34.8% (inactive) | 13.8% (inactive) | -71.3% (active) |
| Cc1ccc(Sc2ccccc2N)cc1 | 72.3% (inactive) | 106% (inactive) | 105% (inactive) | 100% (inactive) | 41.3% (inactive) | 101% (inactive) | 71.4% (inactive) | 96% (inactive) | 108% (inactive) | 96.8% (inactive) |
| C#CCN(Cc1ccc2nc(N)[nH]c(=O)c2c1)c1ccc(C(=O)NC(CCC(=O)O)C(=O)O)cc1 (centres undefined) | 99.2% (inactive) | 80.8% (inactive) | 90.3% (inactive) | 82.3% (inactive) | 80.1% (inactive) | 86.9% (inactive) | 80.2% (inactive) | 95% (inactive) | 12% (inactive) | 67.4% (inactive) |
